Over roughly 33,000 sequences, “E-score (-0.5 to 0.5)” has its median near -0.043; the highest 2% begin near 0.37. The sample as a whole holds a higher share of the highest values than the screen did.
Biological target: T1, Upc2 (UniProt Q12151)
T1 sequence: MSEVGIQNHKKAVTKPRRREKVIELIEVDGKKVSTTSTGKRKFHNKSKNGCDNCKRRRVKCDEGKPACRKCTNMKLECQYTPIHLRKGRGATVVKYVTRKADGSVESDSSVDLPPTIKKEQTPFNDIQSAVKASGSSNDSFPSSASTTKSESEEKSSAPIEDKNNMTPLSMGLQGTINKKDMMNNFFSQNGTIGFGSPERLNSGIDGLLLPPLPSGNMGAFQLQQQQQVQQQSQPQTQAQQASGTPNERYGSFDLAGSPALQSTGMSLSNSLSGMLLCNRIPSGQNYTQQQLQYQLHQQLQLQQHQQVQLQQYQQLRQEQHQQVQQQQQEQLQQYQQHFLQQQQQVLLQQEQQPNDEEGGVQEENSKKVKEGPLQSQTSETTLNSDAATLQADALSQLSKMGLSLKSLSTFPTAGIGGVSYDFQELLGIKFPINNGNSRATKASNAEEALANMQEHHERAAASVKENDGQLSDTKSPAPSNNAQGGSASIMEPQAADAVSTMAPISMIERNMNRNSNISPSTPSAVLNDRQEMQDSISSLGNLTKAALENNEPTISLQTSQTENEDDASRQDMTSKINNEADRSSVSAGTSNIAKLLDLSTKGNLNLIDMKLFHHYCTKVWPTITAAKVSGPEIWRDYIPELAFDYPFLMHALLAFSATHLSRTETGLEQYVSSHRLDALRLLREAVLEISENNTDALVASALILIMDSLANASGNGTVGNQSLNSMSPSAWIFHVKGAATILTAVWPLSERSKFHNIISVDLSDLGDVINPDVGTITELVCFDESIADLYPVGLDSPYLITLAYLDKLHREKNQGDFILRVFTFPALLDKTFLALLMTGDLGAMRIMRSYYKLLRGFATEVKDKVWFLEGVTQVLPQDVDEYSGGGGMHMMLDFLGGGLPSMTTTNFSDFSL
Assay: PBM E-score (8-mer binding enrichment) (E-score (-0.5 to 0.5)); higher = stronger / more preferred TF binding
Details: protein concentration: 200 nM; construct: GST-full length
Method: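 Universal 'all 10-mer' protein binding microarrays (Agilent AMADID 015681) probed with GST-tagged S. cerevisiae TFs (full-length or DBD) made by in vitro transcription/translation (PURExpress), about 100-200 nM. Bound TF was detected with fluorescent anti-GST. Each ungapped 8-mer (which stands for itself and its reverse complement) is scored by the PBM enrichment score (E-score), a modified Wilcoxon-Mann-Whitney statistic from -0.5 to +0.5, computed with the Universal PBM Analysis Suite. Scale: above 0.35 generally sequence-specific binding.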

Sequence | PBM E-score
TACGTATA | 0.423
GACCCACA | 0.0499
CCGGTACC | -0.196
ATTCGTCC | 0.0624
ATTACGTA | 0.309
GTGAACAA | 0.128
CGCTACGC | 0.136
CACAAACG | 0.387
GGTTCAAC | 0.0526
CAGATCAC | -0.266
TAACTGAA | -0.0941
AGGCCAAG | -0.17
CGTAAAGC | 0.403
AGTTAGCA | -0.0102
AATCACCG | 0.00219
ACGGTACG | 0.408
CTCTCAAG | -0.308
GCGGTACC | 0.0215
ATGTGAAC | 0.00151
CCTATGGC | -0.195
CGGAAGTA | 0.0369
CGTCGAAC | 0.0511
GAACGATC | 0.429
AGCGATAT | 0.206
ACCCTCGC | 0.0921

Sequence | PBM E-score
GGAGTGAC | -0.0854
GAACGGTA | 0.283
ACATACGC | 0.281
GCACAAAC | 0
ACTCTATA | 0.0319
ACTAAACA | -0.109
GACGAAAC | 0.251
TAGTTGGA | -0.109
TCGTAACA | 0.404
AAACTGAC | -0.0907
AATCCAGG | 0.0108
CAATCGTG | -0.153
CGTATCAG | 0.381
CCACGATC | 0.125
CCCTACGG | -0.0948
GATACGCC | 0.189
ACTAGATG | -0.122
AGCGACAT | 0.177
ACAGGTAA | -0.0299
CTCGCTTA | 0.423
AGGAACGC | 0.114
AGCATTAT | -0.183
AACGTACC | 0.256
AGCTACTC | -0.129
GCATACGA | 0.47

Sequence | PBM E-score
AACGAGAT | 0.417
CTATTTAC | 0.104
ACGTTCAA | 0.238
GCCGTAGC | 0.0955
ACGCTTAA | 0.135
TGCGACCA | 0.0986
ACATAACG | 0.116
AAGACTTG | -0.00965
ACCCCTGC | -0.412
GACTTAAC | 0.00959
CGTTCGTA | 0.45
CATCACGG | 0.0314
AGACGAAA | 0.196
GCAAACGC | 0.25
AAAATAGG | -0.0506
ACAGTAGC | -0.0133
GTCGTAGA | 0.386
CCAAACGA | 0.476
ATCTCGTC | 0.123
CGTATCAA | 0.37
GGACCTTA | 0.00047
GAAGAAGC | -0.195
AAATCGTG | 0.0785
GCGTCGTA | 0.468
CACGTTTA | 0.363

Sequence | PBM E-score
TCAGAAAA | -0.153
AGGTCTCA | -0.221
TTGTAAAA | 0.0751
CAATAGAA | -0.241
ACGACGAG | 0.367
CGCGTTTA | 0.415
AGAGCATG | -0.17
GGAAGTAA | -0.0533
CTCTCCAA | -0.0403
TAGCTAAA | 0.119
ACCGAACG | 0.269
CATAGGTC | -0.0923
AACCAAGG | -0.0086
CTCTTCGC | -0.12
ACGATACG | 0.391
ACGAGCCT | 0.396
CATACCAG | -0.0446
CTGTTTAC | 0.142
GGCACACA | -0.136
ACGCAGTG | 0.0743
ATTGATAC | 0.173
AGGGAACC | -0.104
AGCGAGGA | 0.144
AATACGAA | 0.424
AGCTCGAT | -0.0109

Sequence | PBM E-score
GTAAACCA | 0.0531
AGCAATCC | -0.121
ACTCTTAG | -0.149
CCTTTACA | -0.0853
GTATAGAA | 0.345
CTTGACTC | -0.0404
CCGTATAG | 0.485
ATGAACGG | 0.261
GCTCGTTA | 0.39
AGTATACA | 0.149
CGAAGTAG | 0.00964
TCGGAAAA | 0.234
GACGTTTA | 0.366
GTCTCGGA | 0.162
CCGGAACC | -0.113
GAACGAGC | 0.465
GCTGCGGA | -0.164
CTTTCGTA | 0.416
ACCCTCTG | -0.236
TAATACCA | -0.0667
ATTCGATA | 0.0034
CCGAGTGC | -0.0549
CCTCGTGC | 0.0326
TCCGTACA | 0.406
ACTACGAC | 0.272

Sequence | PBM E-score
GCGTACCC | 0.244
CCGTCGTA | 0.457
ACATACGA | 0.476
CCATCGTC | -0.0745
ACCGAACT | 0.0158
ACTCGACC | -0.0381
GTATAGCA | 0.377
ATCGTTGG | 0.0354
ATCGCTTA | 0.364
AAGTATAC | 0.306
CGATACAA | 0.0776
CACTCGTA | 0.455
ACGAGTTC | 0.342
TCGTAGCA | 0.39
CCGTCGAA | 0.0446
CACCTCCC | -0.174
ATCTAATC | -0.0686
GACGACAC | -0.079
GCTTCGGA | 0.102
ACGAGAAT | 0.396
AATCGTCC | -0.0549
CCCGTAGG | -0.0508
GCTGCAAC | -0.107
ACGAGTCG | 0.384
CCACCGTC | -0.227

Sequence | PBM E-score
AGCCATAT | 0.0338
GTTCTCTA | 0.102
AATCAAAA | -0.0286
ATTCGCAA | -0.00304
ATCGTTCC | 0.43
CCTCGTCA | 0.108
CTACGGAA | 0.0194
AGGAGGCG | -0.326
GCACCGAA | 0.0996
GTCGCTGA | -0.0513
AACGAGGA | 0.428
CATTGCGA | -0.0248
ACAAACGG | 0.328
CCGAGCTA | 0.0202
ACGCGAGG | 0.219
CGTTCCGC | 0.385
GTCGTTAA | 0.465
ACACCATC | -0.205
CTGTTAGC | -0.142
AGCATCCG | 0.106
ATCTGTTC | 0.0527
GTGCTATA | 0.128
ATGGTACA | -0.173
CGTAAACG | 0.473

— the supplement of paper PMC3334620
